MCL1-BIM inh = inhibitors of MCL1 binding to BIM-BH3, primary screen, biochemical, fluorescence polarization | Induced myeloid leukemia cell differentiation protein Mcl-1 (Homo sapiens), Q07820 | GST-MCL1 / FITC-Bim-BH3 fluorescence polarization | inhibition, % at 10.9 µM | 0.68% of 320,000 active | AID 2057, 2009;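 active = inhibition above the mean inhibition of all tested compounds plus 3 SD, set per campaign, cut at about 40% in these data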;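 note: 0% = DMSO wells and 100% = unlabeled Bim-BH3 peptide control; higher means more loss of mP so more displacement of Bim peptide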
BCLXL inh = inhibitors of human Bcl-xL, primary screen, biochemical, fluorescence polarization, HTS. Bcl-2-like protein 1 (Homo sapiens), Q07817. GST-Bcl-xL / FITC-Bim BH3 peptide fluorescence polarization. inhibition, % at 10.9 µM. 0.7% of 320,000 active. AID 2129, 2009;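 active = inhibition above the mean of all tested compounds plus 3 SD, cutoff set per campaign, cut at about 30% in these data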;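 note: 0% = DMSO wells and 100% = unlabeled Bim-BH3 peptide competitor; inhibitors lower millipolarization by displacing the labeled peptide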
eLon inh = inhibitors of E. coli Lon protease, primary screen, biochemical, fluorescence polarization. P0A9M0. purified E. coli Lon protease. inhibition, % at 7.94 µM. 0.42% of 360,000 active; in the data active = inhibition above about 13%, passing the limit was not always enough;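 note: 0% = enzyme with probe and DMSO and 100% = no enzyme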
Target sequence (P0A9M0 whole entry, looked up): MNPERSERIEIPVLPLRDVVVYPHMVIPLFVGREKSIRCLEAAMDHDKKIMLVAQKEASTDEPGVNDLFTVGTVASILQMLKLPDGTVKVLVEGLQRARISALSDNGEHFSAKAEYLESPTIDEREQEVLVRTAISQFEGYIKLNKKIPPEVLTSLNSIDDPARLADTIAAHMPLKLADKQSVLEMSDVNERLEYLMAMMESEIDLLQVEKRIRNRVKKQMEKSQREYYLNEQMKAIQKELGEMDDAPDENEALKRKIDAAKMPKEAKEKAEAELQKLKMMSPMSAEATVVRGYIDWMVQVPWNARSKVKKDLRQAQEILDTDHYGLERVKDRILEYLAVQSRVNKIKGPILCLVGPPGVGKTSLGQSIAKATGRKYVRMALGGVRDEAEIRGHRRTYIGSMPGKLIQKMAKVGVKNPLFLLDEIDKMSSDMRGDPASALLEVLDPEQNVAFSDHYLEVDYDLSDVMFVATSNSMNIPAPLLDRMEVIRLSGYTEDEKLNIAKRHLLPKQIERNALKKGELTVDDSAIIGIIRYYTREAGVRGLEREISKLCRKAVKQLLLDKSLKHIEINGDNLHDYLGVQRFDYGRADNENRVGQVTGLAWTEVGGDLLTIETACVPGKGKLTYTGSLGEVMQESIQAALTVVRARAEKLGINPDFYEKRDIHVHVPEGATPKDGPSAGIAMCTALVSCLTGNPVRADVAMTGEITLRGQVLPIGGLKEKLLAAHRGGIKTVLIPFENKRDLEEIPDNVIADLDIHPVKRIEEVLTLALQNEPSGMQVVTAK
GLD-1 RNA inh = GLD-1/TGE RNA complex disruptors, primary screen, biochemical, fluorescence polarization; inhibition, % at 5.96 µM; AID 2280, 2010; 0.44% of 320,000 active; Female germline-specific tumor suppressor gld-1 (Caenorhabditis elegans), Q17339; purified GLD-1 + fluorescein TGE RNA;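 active = percent inhibition above a per-plate cutoff, the plate mean of test compounds plus 3 SD, cut at about 30% in these data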;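 note: 0% = DMSO wells with GLD-1 and probe and 100% = wells lacking GLD-1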
LANA DNA inh = inhibitors of KSHV C-LANA binding to DNA, primary screen, biochemical, fluorescence polarization, FAM-LBS DNA, MBP-C-LANA, single point | Kaposi's sarcoma herpesvirus LANA C-terminal domain (residues 932-1162) DNA binding | inhibition, % at 9 µM | 0.078% of 340,000 active;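 active = highest replicate inhibition at or above 60% at 9 µM, even if other replicates fall short; inactive = all replicates below 60% inhibition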;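 note: 0% = neutral control wells and 100% = 4 µM acridine orange control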
Keap1 Nrf2 FP = Keap1-Nrf2 protein-protein interaction inhibitors, primary screen, biochemical, fluorescence polarization, single point. Kelch-like ECH-associated protein 1 (Homo sapiens), Q14145. Keap1 Kelch-Nrf2 peptide fluorescence polarization, 1536-well. inhibition, % at 9.4 µM. 0.15% of 340,000 active. AID 504523, 2011; in the data active = inhibition above about 12%;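 note: human Keap1 Kelch domain with fluorescein labeled Nrf2 9mer peptide probe; 0% = neutral control wells and 100% = peptide positive control; higher means more block of Keap1 binding to Nrf2 peptide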
E coli Lon conf = E. coli Lon protease inhibitor retest, confirmation, biochemical, fluorescence polarization | 31% of 1,400 active | inhibition, % at 7.94 µM | shares compounds with eLon inh | purified E. coli Lon | AID 602230, 2012; in the data active = inhibition above about 16%;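 note: 0% = enzyme with probe and DMSO and 100% = no enzyme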
The depositor's hits bear a star; ? = inconclusive; · = no result given; + = active, no number. The list is not random: actives were taken first. Their share in the collection is about 1.3%.

SMILES	MCL1-BIM inh	BCLXL inh	eLon inh	GLD-1 RNA inh	LANA DNA inh	Keap1 Nrf2 FP	E coli Lon conf
CCOc1ccccc1CN1CCN(CCCn2cccn2)CC1CCO (stereo unspecified)	13.1	6.4	-4.7	3.8	0.5	-2.4	·
O=C1C=CC(=Nc2cccc3c2C(=O)c2ccccc2-3)O1	·	·	+	·	11.3	2.5	6.1
COc1ccc(OC)c(/C=N/NC(=O)C(O)c2ccccc2)c1 (stereo unspecified)	-5.8	1.7	-7.0	-4.3	5.0	-5.1	·
COc1cccc(OCC(O)CN2CCN(c3ccc(F)cc3)CC2)c1 (stereo unspecified)	8.1	3.9	19.6*	1.1	0.3	-4.3	-14.3
Cc1cccc(C)c1NC(=O)COC(=O)c1c2c(nc3ccccc13)/C(=C\c1ccc3c(c1)OCO3)CCC2	+	194.0*	+	181.8*	2.0	?	74.2*
CCOC(=O)/C(C#N)=C(C)/C=C1\Sc2ccccc2N1CC	6.1	7.4	42.2*	-146.6	10.3	8.7	-261.1
COc1ccc(N(CC(=O)NC2CCCC2)C(=O)Cn2nnc(-c3ccc(F)cc3)n2)cc1	-4.7	-1.8	-2.0	-1.0	0.3	-2.4	·
COc1ccc(C(C)=O)cc1CSc1nnc(-c2ccncc2)o1	2.2	1.5	92.9*	-4.7	0.5	-1.5	-22.1
O=c1nc2ccccc2c(NS(=O)(=O)c2ccccc2)n1-c1ccccc1	4.2	2.2	61.0*	-0.5	-1.3	2.0	5.7
Cc1ccc(CNc2ccc(O)cc2)cc1	·	·	19.8*	·	0.2	-5.8	-24.5
CCCCCCCCNCCS(=O)(=O)NCc1ccc(OC)cc1	·	·	-9.6	·	-2.5	-0.8	·
O=C1C2C3c4ccccc4C(c4ccccc43)C2C(=O)N1Cc1ccco1 (stereo unspecified)	6.9	4.5	20.4*	3.2	4.8	-7.7	4.1
O=C(c1cccs1)N(CC1CCCO1)c1nc(-c2ccccc2)cs1 (stereo unspecified)	7.0	3.9	16.5*	3.3	1.2	-5.5	17.1*
O=C(Cc1cccs1)N1CCN(S(=O)(=O)c2ccc(F)c(F)c2)CC1	-23.7	-9.8	-5.0	-0.1	-1.4	-1.2	·
CCN1C=C(Cc2ccccc2C)C2=C(C1)C(c1ccccc1C)C(C#N)=C(N)O2 (stereo unspecified)	11.6	11.2	-16.3	24.7	0.5	-6.4	·
CSc1ccccc1NC(=S)Nc1ccc(S(N)(=O)=O)cc1	5.9	1.8	-6.3	-3.1	0.6	-1.7	·
O=C1C(=O)C(Cl)=C(Cl)C(Cl)=C1Cl	·	·	40.3*	·	·	·	50.7*
C=CCCCCCCCCC(=O)NNC1CC(=O)N(c2ccccc2)C1=O (stereo unspecified)	-1.9	-3.0	1.7	-2.2	1.5	-1.8	·
O=Cc1cccn1-c1ccc(O)cc1	-2.1	4.3	9.8	-1.1	1.9	-4.4	·
CO/N=C/c1cc([N+](=O)[O-])ccc1Sc1ccc(C)cc1	-2.3	0.7	2.0	-0.5	-0.3	-2.3	·
CC(C)[C@H](NC(=O)OCc1ccccc1)C(=O)NC(C=O)Cc1ccccc1 (stereo partly specified)	3.4	3.4	55.5*	1.4	2.2	2.3	59.0*
O=C(NCC(=O)N1CCN(S(=O)(=O)c2ccccc2F)CC1)c1ccc2c(c1)OCO2	0.3	-0.2	5.0	-0.7	-0.6	-1.7	·
CN1CC=C2C(C#N)=C(N)C(C#N)(C#N)C(Cc3ccccc3)C2C1 (stereo unspecified)	128.6*	117.8*	39.4*	68.7*	41.7	9.1	9.3
Cc1ccc(CN(C)C(=O)CCNC(=O)c2ccc(Cl)cc2)o1	·	·	7.9	·	·	·	·
O=C(NN1CCCCC1)NN1CCCCC1	·	·	0.8	·	·	·	·
SMILES	MCL1-BIM inh	BCLXL inh	eLon inh	GLD-1 RNA inh	LANA DNA inh	Keap1 Nrf2 FP	E coli Lon conf
O=C(O)CN1C(=O)C(=O)N(Cc2ccc(Cl)cc2Cl)C1=O	-8.7	3.9	18.2*	0.7	4.2	-2.8	16.8*
COc1ccc(Cl)cc1N(CC(=O)N1CCCC1)S(C)(=O)=O	-0.9	-0.4	-3.0	-0.2	1.7	0.4	·
Cc1[nH]n(-c2ccccc2)c(=O)c1/C=N/NC(=O)c1ccccc1F	6.7	5.3	20.9*	-1.6	0.7	-3.0	-5.7
Cc1ccc(NC(=S)NCc2ccc(Cl)cc2)c(C)c1	13.3	3.0	17.2*	0.4	-1.2	-4.0	-47.2
COc1ccc([N+](=O)[O-])cc1NC(=O)C(C)c1ccccc1 (stereo unspecified)	8.8	1.1	21.8*	1.8	-1.2	-1.0	-0.7
COc1cccc(C(=O)Nc2sc(C(C)C)cc2C(N)=O)c1OC	4.0	5.3	-7.2	2.1	0.0	-5.4	·
O=C(CN1CCSCC1)N/N=C/c1ccc(F)c(F)c1	-2.2	2.3	27.0*	5.6	-0.5	-5.3	-1.0
O=C(c1cccc(OC2CCN(Cc3ccc(F)cc3Cl)CC2)c1)N1CCCC1	-0.1	6.1	9.1	3.5	1.9	-1.1	·
Fc1ccc(CN2CC[C@H]3C=CCc4cccc(c43)C2)cc1	11.4	9.2	30.2*	0.0	1.8	-5.4	-9.0
COc1cccc(/C(C)=N/Nc2ccc(S(=O)(=O)N3CCCCC3)cn2)c1	2.8	6.4	21.8*	7.1	0.4	1.1	3.6
COc1cc(CNC2CCCC2)cc(Cl)c1OCc1ccccc1F	-1.9	1.5	-6.2	6.4	-1.2	0.7	·
COc1cc(NCCCCCCN)c2ncccc2c1OC	·	·	6.8	·	-19.8	2.1	·
C[C@H](NC(=O)c1ccc(Cl)cc1)C(=O)OCn1nnc2ccccc2c1=O	·	·	11.2	1.5	0.4	3.1	·
Fc1ccc(Nc2cncc(-c3ccsc3)c2)cc1Cl	·	·	-10.1	·	·	·	·
CCOC(=O)C1CCN(C(=O)C(=O)c2cn(CC(=O)N3CCCCCC3)c3ccccc23)CC1	3.5	10.8	14.5	10.0	27.6	5.3	·
O=[N+]([O-])c1ccc(Nc2ccccc2O)c2nonc12	·	·	29.5*	·	2.5	-5.9	28.6*
